# Pf growth 96h = P. falciparum growth inhibition at 96 hours. Potency, µM (series often up to 28.7 µM), inactives show at the highest dose activity change, negative = inhibition, usual class: inhibitors. 320,000 compounds, 6.9% hits. P. falciparum luciferase reporter growth, 96 h; note: potency is the fitted concentration of half-maximal effect; % is set by controls: 0 for no effect and ±100 for the full control effect
#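 Parasite growth measured via integrated firefly luciferase reporter in P. falciparum. Infected erythrocytes at 2% hematocrit, 0.05% parasitemia final were treated 96 hours at 37 C under 5% CO2, and luminescence was read.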
# Cycloheximide cs = counter-screen hit for Shiga toxin inhibitors, cycloheximide | 300,000 compounds, 12% hits | max response, % | cell reporter, cycloheximide protein synthesis inhibition counterscreen | AID 2314; in the data active = max response mostly above about 13%, no sharp cut-off; inactive = mostly below about 14%; note: read at 38.3 µM for the half of the compounds with a filed dose; 0% is about no effect
# HCMV inh = inhibitors of human cytomegalovirus; HFF cells, HCMV-luciferase reporter, 72 h; hits give low values; activity change, negative = inhibition, % at 57.5 µM; 410,000 compounds, 4.5% hits; in the data active = activity change below about -60%; inconclusive = no clear call, values can overlap the other calls; inactive = above about -39%; note: % is set by controls: 0 for no effect and ±100 for the full control effect
#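 Two compound doses tested in HFFs infected with HCMV-luciferase, MOI 1 PFU/cell, 72 h at 37C. Lysate luminescence read with OneGlo; data normalized against buffer-only and 10uM Salinomycin inhibitor controls.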
# Shiga toxin inh = Shiga toxin inhibition; Vero cells, Shiga toxin protein synthesis inhibition reporter; AID 2315; 290,000 compounds, 9.2% hits; inhibition, % at 38.7 µM; in the data active = inhibition mostly above about 28%, no sharp cut-off; inactive = mostly below about 43%; note: 0% is about no effect
# Pf growth 48h = inhibits P. falciparum growth in the first generation, 48 h. P. falciparum luciferase growth in erythrocytes, 48 h. AID 504832. Potency, µM (top dose mostly 28.7 µM), without a hit: at the highest dose activity change, negative = inhibition, most hits filed as inhibitors. 310,000 compounds, 5.9% hits; note: potency is the fitted concentration of half-maximal effect; % is set by controls: 0 for no effect and ±100 for the full control effect
#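 Parasite viability was followed by luminescence of a genomically integrated firefly luciferase. Cultures held 0.1% parasitemia at 2% hematocrit (final), incubated under 5% CO2 at 37 C.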
# Active calls of the source: *; i = inactive; ? = inconclusive; nt = no result shown; [ ] = dose if it differs, or a comment. Compounds with a hit are over-represented: about 20% of the library has one in this group of screens. Unless noted, calls come from the whole dose curve; as a rule, active = well fitted inhibition curve with a large enough effect; inconclusive = small, poorly fitted or top-dose-only effect, or another doubt; inactive = no such curve, though single readings can be large or run the other way.
SMILES,Pf growth 96h,Cycloheximide cs,HCMV inh,Shiga toxin inh,Pf growth 48h
C=CCn1c(SC(C)C(=O)NC2CC2)nnc1-c1ccoc1C (stereo not given),-5%,nt,8,nt,?
COc1ccccc1-n1c(SCC(=O)NC(C)(C)C)nc(O)cc1=O,35%,8,-37,27,2.3µM*
Cc1ccc(Sc2c(C(=O)NCc3ccccc3C)[nH]c3ccccc23)cc1,nt,nt,8,nt,nt
Fc1cccc(F)c1/C=N/Nc1ccccn1,327%,50*,-31,95*,170%
CCCCNc1c(N)n(CC(C)C)c(=O)[nH]c1=O,5%,-3,4,3,15µM*
CCc1ccc2c(c1)cc(CN(C(=S)Nc1cccc(C)c1)C1CC1)c1nnnn12,2.3µM*,-1,-18,-17,?
O=C(CNC(=O)c1ccco1)Nc1ccc(Cl)cc1,?,27*,nt,34*,40%
O=C(NCc1ccccc1Cl)c1ccccc1NC(=O)c1nsc2ccccc12,nt,nt,-37,nt,nt
Cc1ccc(C(=O)CC(=O)COc2ccc(Cl)cc2)cc1,151%,18*,-31,27,?
COc1cccc2cc(C(=O)Nc3cccnc3N3CCOCC3)c(=O)oc12,nt,0,0,8,18%
COc1cccc(OCCNC(=O)c2cc([N+](=O)[O-])cc([N+](=O)[O-])c2)c1,9%,6,72,-11,?
Cc1cc(C)c2[nH]c(=O)c(CN(CC3CCCO3)C(=S)NCc3ccco3)cc2c1 (stereo not given),-1%,-1,-8,-4,-5%
N#C/C(C(=O)c1ccccc1)=C1/CCCN1,nt,19,19,52,-18%
CCOC(=O)[C@]12CCC=C1N(Cc1cccc3ccccc13)C(=O)[C@H](CC(=O)NCc1ccc(OC)c(OC)c1)C2,nt,nt,-65*,nt,nt
CCCc1nc2ccccc2c(=O)n1/N=C/c1ccc(O)cc1O,?,6,29,-10,0%
Nc1ccc(SC(F)(F)F)cc1,-21%,-2,21,-11,i
O=C(O)CC1S/C(=N/N=C/c2ccccn2)NC1=O (stereo not given),?,2,0,-4,5.2µM*
Cc1ccc(Cl)cc1N1CCN(CCCNC(=O)C2COc3ccccc3C2)CC1 (stereo not given),nt,nt,-38,nt,nt
O=C(Nc1c(C(=O)c2ccccc2)oc2ccccc12)c1ccc(F)cc1,nt,nt,-27,nt,nt
Cc1ccc2cc(CN(Cc3ccco3)C(=O)NC3CCCCC3)c(=O)[nH]c2c1C,-14%,-1,-21,4,12µM*
COc1ccc(C(=O)Nc2nc(-c3cccs3)cs2)cc1,nt,45*,-22,84*,-7%
Cc1cc(C)n2cc(CSc3ccc(Br)cc3)nc2n1,0%,26*,30,31*,52%
CCC1Nc2ncnc(N3CCOCC3)c2N(Cc2ccccc2)C1=O (stereo not given),29%,nt,0,nt,?
CCOc1cc(/C=C2\CN(C)C/C(=C\c3ccc(O)c(OCC)c3)C2=O)ccc1O,?,27*,-100*,7,2%[0.00184 µM]
Cc1cc(C)c2cc(CN(CC3CCCO3)C(=S)NCc3ccco3)c(=O)[nH]c2c1 (stereo not given),?,-4,?,-11,?
O=C(CSc1ccc(-c2nc3ccccc3[nH]2)cn1)Nc1ccc(S(=O)(=O)NC2CC2)cc1,-20%,11,2,-3,0%
